These results are taken from PubChem BioAssay AID1578 (Sanford-Burnham Center for Chemical Genomics, 2009).

Screen size: about 290,000 compounds; about 3,000 (1%) were called active. The entries come from a sample that favours actives as a whole. A number with no mark means an inactive call. No stated cut-off is given here; in the data, active means inhibition mostly above about 36% (no sharp cut-off); inactive means mostly below about 34%.

In general, inhibition refers to the drop in the measured response relative to a control, in per cent.

This experiment is described as follows: inhibition of NOD1-driven NF-kB reporter – cell-based, luminescence, uHTS, primary screen (AID 1578).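 Further: HEK-293T reporter cells stimulated with the NOD1 agonist gamma-tri-DAP.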 The note with it: NOD1-driven NF-kB luciferase reporter cells, at 4 µM, stronger effect = higher value.
With `COc1ccc(-c2c(C#N)c(N)nc(Sc3ccc(Cl)cc3)c2C#N)cc1`, the inhibition is -0.6%.

With `CCn1cc(/C=N/NC(=O)c2cc3c(ccc4ccccc43)o2)c2ccccc21`, the inhibition was 32%. Take `CC(Nc1nc(-c2ccccc2F)nc2ccccc12)c1ccccc1` (stereo not drawn): the inhibition was -6.1%.

As to `O=C(O)CCC(=O)Nc1ccc(N=Nc2ccccc2)cc1`, the inhibition is -26.1%. Regarding `CCOC(=O)c1c(N)sc2c(OCC)c(Br)ccc12`, the inhibition is -11.3%. Regarding `COc1cc(C(=O)Nc2sc(C)c(C)c2C(=O)O)cc(OC)c1OC`, the inhibition was -18.1%. With `COc1ccc(C(CNC(=O)COc2ccc(C)c(C)c2)N2CCCCC2)cc1` (stereo not drawn), the inhibition is 10.5%. Turning to `ClCc1nc2ccccc2c2ccccc12`, the inhibition was 64.7% (active). As for `COc1ccc(OCc2ccc(C(=O)O)cc2)cc1`, the inhibition is -70.3%.

On to `O=C(CSc1nnc(Cn2c(=O)sc3ccccc32)n1CCc1ccccc1)N1CCOCC1`, for which the inhibition is -11.3%. The figure for `O=C(Nc1ccccc1C(F)(F)F)N1CCCCCC1` is -17.1%; for `COCCn1c(SCC(=O)Nc2ccccc2C(F)(F)F)nc2ccccc2c1=O` it is -11.7%. As for `Cc1cccn2c(=O)c3cc(S(=O)(=O)c4ccc(Br)cc4)c(=N)n(C4CCCC4)c3nc12`, the inhibition was -42.6%. In the case of `C=CCN1C(=O)S/C(=C/c2ccc(Sc3nc4ccccc4[nH]3)o2)C1=O`, the inhibition was 71.4% (active). In the case of `COc1ccccc1NC(=O)C(=O)N/N=C/c1ccc([N+](=O)[O-])s1`, the inhibition was 74.8% (active). As for `CN1CCN(Cc2nc3c(c(=O)n(C)c(=O)n3C)n2CCCc2ccccc2)CC1`, the inhibition was 16.4%. Consider `O=C(Nc1ccc(Br)c(C(F)(F)F)c1)c1ccc(C(F)(F)F)cc1`, for which the inhibition is 41.9% (active).

In the case of `C=CCN(c1nc(C)c(Br)c(OC)n1)S(=O)(=O)c1ccc(C)cc1`, the inhibition is -14%. As for `Cc1cccc(NC(NC(=O)c2ccccc2[N+](=O)[O-])C(Cl)(Cl)Cl)c1` (stereo not drawn), the figure is -3.9%; as for `CC(=O)NCc1cc(-c2ccc(Cl)cc2)no1`, -35.1%; as for `Cc1nc2c3cc(Cl)ccc3n(CCN3CCCCC3)c2s1`, -5.1%. On to `C=CCN1C(=O)N/C(=C/c2ccc(C)o2)C1=O`, for which the inhibition was -35.1%. `CC(=O)c1c(CC(=O)O)[nH]n(-c2nc3ccccc3s2)c1=O`: the inhibition was 79.8% (active). With `CN(Cc1ccccc1)c1ncnc(N)c1[N+](=O)[O-]`, the inhibition was 46%.

As to `O=C(Nc1ccc(O)cc1)c1cc2ccccc2c(=O)s1`, the inhibition is -2.1%. As to `Cc1cc(Oc2ccc(N)cn2)ccc1Cl`, the inhibition was 4.5%.

With `COCCCN=C1NN=C(c2cc(C)n(-c3ccccc3F)c2C)CS1`, the inhibition was 10.1%.

As for `O=C(CN1CCN(c2ccccc2)CC1)Nc1ccc(Oc2ccccc2)cc1`, the inhibition is -2.2%.

Consider `CC(NC(=O)CCCc1c[nH]c2ccccc12)c1ccc(F)cc1` (stereo not drawn), for which the inhibition is 51.3% (active). As to `Cc1cc(OCCCCCn2ccnc2)cc(C)c1Cl`, the inhibition was 48% (active).

Take `CCn1nc(C(=O)OCC(=O)c2cc(C)n(Cc3cccs3)c2C)c2ccccc2c1=O`: the inhibition is -15%. As for `Cc1cc(C(=O)CCl)c(C)n1-c1c(C)n(C)n(-c2ccccc2)c1=O`, the figure is 42.5% (active).

As to `O=C(CCCCCN1C(=O)CCC1=O)NCc1ccccc1`, the inhibition was -1.8%. The figure for `CCOC(=O)c1c(NC(=O)CSc2nnc(C)c(=O)[nH]2)sc(C)c1C` is 17.3%; for `CCC(C)(C)NC(=O)C(c1ccc(OC)cc1)N(C(=O)CCC(=O)Nc1cc(C)on1)c1ccc(F)cc1` (stereo not drawn) it is -11.7%; for `CC1Cc2ccccc2N1CC(=O)NC(=O)NCc1ccco1` (stereo not drawn) it is -5.2%.

Consider `Cc1noc(C)c1C(=O)OCC(=O)c1c[nH]c2ccccc12`, for which the inhibition is -6.2%. For `O=c1/c(=C/c2ccccn2)sc2nc3ccccc3n12`, the inhibition is -98.1%. On to `CCOC(=O)C(c1ccccc1)C(Nc1ccc(F)cc1)c1ccccn1` (stereo not drawn), for which the inhibition was -2%. With `O=[N+]([O-])c1ccc(-c2ccc(/C=N/Nc3nc(N4CCCCC4)nc(N4CCCCC4)n3)o2)cc1`, the inhibition was 7.6%. As to `O=C(Cn1cnc(S(=O)(=O)N2CCCCC2)c1)NCc1ccco1`, the inhibition was -11.7%. For the compound `CCOC(=O)c1c(CSc2ccccc2)oc2ccc(O)cc12`, the inhibition was 98.6% (active). On to `Cc1cc(/C=C2/NC(=O)NC2=O)c(C)n1-c1ccccn1`, for which the inhibition was -34.5%.

`c1ccc2c(c1)ncn2Cc1nnc2sc(-c3ccc4c(c3)OCO4)nn12`: the inhibition was -4.4%. Take `Cc1ccc(NC(=O)CN(C)C(=O)/C=C/c2cccc(F)c2)cc1`: the inhibition was -1.6%.

`CCOC(=O)Cn1c(C)c(Br)c(COC)c(C#N)c1=O`: the inhibition is -13.2%. The figure for `COc1ccc(/C=C/c2nc3ccccc3n2Cc2ccccc2OC)cc1` is 5.5%; for `CC(=O)c1c(C)[n+]([O-])c2ccc3c(non3O)c12` it is -20%. `O=C(CSc1n[nH]c(-c2ccccc2)n1)Nc1ccc(F)cc1F`: the inhibition is -6.2%. As for `O=C(O)Cc1ccc(O)c(O)c1`, the figure is -0.7%.

Consider `O=C(NCCCNC(=O)C(F)(F)C(F)F)C(F)(F)C(F)F`, for which the inhibition is -3.6%. The figure for `C=C1CCC[C@]2(C)C[C@H]3OC(=O)C(CN4CCCCC4CO)[C@H]3CC12` (stereo partly drawn) is 80.3% (active). As for `CCCCS(=O)(=O)/C=C/[C@H]1[C@H](S(=O)(=O)CCCC)[C@H]2C=C[C@@H]1C2`, the figure is -23.6%.

For the compound `Nc1ccc(Oc2cc(N)cc(Oc3ccccc3)c2)cc1`, the inhibition is -12.3%. As to `COc1ccccc1Nc1nc(N)nc(CN2CCCCC2)n1`, the inhibition is -0.3%. For `O=C(Cn1nnc2ccccc21)N/N=C\c1cccs1`, the inhibition was -35.5%. Consider `CCCC(=O)NC(C)c1nc2ccccc2n1C(C)C` (stereo not drawn), for which the inhibition is -2.5%.

Take `C=CCNC(=S)N1CCC(C(=O)c2ccc(F)cc2)CC1`: the inhibition was -20.4%. On to `c1csc(CNc2nc3ccccc3n2CCN2CCOCC2)c1`, for which the inhibition is 1.1%.

Consider `Cn1c(=O)n(C)c2cc(NC(=O)c3ccccc3NS(C)(=O)=O)ccc21`, for which the inhibition was 44.4%. For `O=C(Nc1nc(-c2ccc(Br)cc2)cs1)c1cccnc1`, the inhibition is -26.9%. The figure for `c1ccc(-c2csc3ncnc(NCC4COc5ccccc5O4)c23)cc1` (stereo not drawn) is 75.2% (active). Take `N#C/C=C1\n2c(nc3ccccc32)OC12CCCCC2`: the inhibition is -4%.

Turning to `COc1cccc(N2C(=O)N(c3ccccc3Cl)C3CS(=O)(=O)CC32)c1` (stereo not drawn), the inhibition is -14.5%. The figure for `O=C(CSc1cccc2cccnc12)N/N=C/c1cccc(O)c1` is -22%; for `Cc1ccsc1/C=C/c1ccc2cccc(O)c2n1` it is 63.2% (active); for `CCC1(C)Cc2ccccc2-c2nc3n(c(=O)c21)CCS3` (stereo not drawn) it is 5.3%.

With `O=C(COC(=O)c1ccc(Br)cc1)NCc1ccc(F)cc1`, the inhibition is -22.6%. As for `CCOC(=O)COc1c(Br)cc(C2NC(=O)NC(C)=C2C(C)=O)cc1OC` (stereo not drawn), the figure is -12.4%. As for `COc1ccc(CC(=O)Nc2cccnc2)cc1`, the inhibition is -8.6%. Turning to `Cc1cccc(C)c1NC(=O)CCCSc1nnnn1C`, the inhibition was -22.8%.

For `COc1ccc(CCC(=O)N(c2nnc(-c3cccnc3)s2)C(C)C)cc1`, the inhibition was -14.2%. As for `C[n+]1cccc2c(Br)ccc([O-])c21`, the inhibition is -5.6%. As for `O=C(NC1CCSc2ccccc21)c1cccc(Cl)c1` (stereo not drawn), the figure is -18.6%. Consider `N#CC(C#N)=c1ccc2c(c1)N1C3=C(CCCC3)CC3CCCCC31N=2` (stereo not drawn), for which the inhibition is 7%. Regarding `CCCCOc1cccc(C(=O)NC(=S)Nc2cccc(NC(=O)c3ccccc3Cl)c2)c1`, the inhibition is -15.9%. Regarding `CCOC(=O)c1ccc(N2C(=O)CC(C)(CC)CC2=O)cc1`, the inhibition was -5%. With `CCNC(=S)N/N=C/c1cn(Cc2ccc(F)cc2)c2ccccc12`, the inhibition is 10.8%. Regarding `CN(Cc1nccn1C)C(=O)c1cc(COc2ccc3ncccc3c2)on1`, the inhibition is -6.6%.

In the case of `COc1cc(N/C(=N/S(=O)(=O)c2ccccc2)c2ccccc2)ncn1`, the inhibition is 48.5% (active). For the compound `Nc1ncnc(NC2CCS(=O)(=O)C2)c1[N+](=O)[O-]` (stereo not drawn), the inhibition is 11.8%. The figure for `O=Cc1[nH]c2ccccc2c1N(C(=O)CCl)c1ccc([N+](=O)[O-])cc1` is 19.2%.

Take `Cc1ccccc1NC(=O)COC(=O)c1cccnc1`: the inhibition was -22.1%. Consider `CSCC[C@H](NC(=O)[C@H]1CC[C@H](CNC(=O)[C@@H]2CCCN2)CC1)C(=O)O`, for which the inhibition was -8.2%. `CN1CCC(OC(=O)c2ccco2)CC1`: the inhibition was -32.4%.

With `COc1cc(OC)c(C(=O)/C=C/c2ccccc2)c(O)c1O`, the inhibition is 21.4%. Consider `CCn1c(=O)c2cc(C(=O)NCc3cccs3)sc2c2ccccc21`, for which the inhibition is -17.9%. For `CCCNC(=O)COC(=O)CCC(=O)c1cccs1`, the inhibition is -7.8%. `CC(=O)Nc1cc2nn(-c3ccccc3)nc2cc1Cl`: the inhibition was -27.6%. With `COc1ccc(NC(=O)c2ccc(C(=O)c3ccccc3)o2)cc1`, the inhibition is -21.8%. On to `CN(C(=O)COc1ccc(Cl)cc1Cl)c1nnc(C23CC4CC(CC(C4)C2)C3)s1`, for which the inhibition was -34.1%. For the compound `CC1=C(C(=O)OCc2ccccc2)C(c2ccccc2Cl)NC(=O)N1CCCCCC(=O)O` (stereo not drawn), the inhibition is 68.6% (active). As for `Cc1ccc2c(Cl)c(C(=O)NCc3cccnc3)sc2c1`, the figure is 12.2%.
